# The supplement of paper PMC8728848
# This is one part of a sample in which the strongest signals are shown more often than they occur.
# Columns and labels:
# Assay in all cases: glycan array binding signal (z-score within array); higher = stronger binding
# Settings in all cases: glycan notation: IUPAC condensed, linker removed; mutation: D229G
# [1] = target: Gal(b1-4)GlcNAc(b1-3)Gal(b1-4)GlcNAc(b1-3)[Gal(b1-4)GlcNAc(b1-3)Gal(b1-4)GlcNAc(b1-6)]GalNAc
# How it was run: (§1)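 From the Consortium for Functional Glycomics database, 3228 arrays were curated, keeping only those whose protein sequence was available. Binding is given as a within-array Z-score averaged across arrays sharing a protein sequence and across linkers. Negative Z-scores can be read as non-binding.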
# [2] = target: Gal(b1-4)GlcNAc(b1-3)Gal(b1-4)[Fuc(a1-3)]GlcNAc(b1-3)Gal(b1-4)[Fuc(a1-3)]GlcNAc
# How it was run: as §1
# [3] = target: Gal(b1-4)GlcNAc(b1-3)[Gal(b1-4)GlcNAc(b1-6)]Gal(b1-4)GlcNAc
# How it was run: as §1
# Gal3S(b1-3)GalNAc = target: Gal3S(b1-3)GalNAc
# How it was run: as §1
# [4] = target: Gal3S(b1-4)[Fuc(a1-3)]Glc6S
# How it was run: as §1
# Gal3S6S(b1-4)GlcNAc = target: Gal3S6S(b1-4)GlcNAc
# How it was run: as §1
# Gal4S6S(b1-4)GlcNAc = target: Gal4S6S(b1-4)GlcNAc
# How it was run: as §1
# Gal6S(b1-4)GlcNAc6S = target: Gal6S(b1-4)GlcNAc6S
# How it was run: as §1
# GalNAc(a1-3)GalNAc = target: GalNAc(a1-3)GalNAc
# How it was run: as §1
# GalNAc(b1-4)Gal(b1-4)Glc = target: GalNAc(b1-4)Gal(b1-4)Glc
# How it was run: as §1
# [5] = target: GalNAc(b1-4)GlcNAc(b1-2)Man(a1-3)[GalNAc(b1-4)GlcNAc(b1-2)Man(a1-6)]Man(b1-4)GlcNAc(b1-4)GlcNAc
# How it was run: as §1
# GalNAc(b1-6)GalNAc = target: GalNAc(b1-6)GalNAc
# How it was run: as §1
# [6] = target: GlcNAc(a1-3)Gal(b1-4)GlcNAc
# How it was run: as §1
# [7] = target: GlcNAc(a1-4)Gal(b1-4)GlcNAc(b1-3)Gal(b1-4)GlcNAc
# How it was run: as §1
# [8] = target: GlcNAc(a1-4)Gal(b1-4)GlcNAc(b1-3)Gal(b1-4)GlcNAc(b1-3)Gal(b1-4)GlcNAc
# How it was run: as §1
# [9] = target: GlcNAc(b1-3)Gal(b1-4)GlcNAc(b1-3)Gal(b1-4)GlcNAc(b1-3)Gal(b1-4)GlcNAc(b1-3)Gal(b1-4)GlcNAc(b1-2)Man(a1-3)[GlcNAc(b1-3)Gal(b1-4)GlcNAc(b1-3)Gal(b1-4)GlcNAc(b1-3)Gal(b1-4)GlcNAc(b1-3)Gal(b1-4)GlcNAc(b1-2)Man(a1-6)]Man(b1-4)GlcNAc(b1-4)[Fuc(a1-6)]GlcNAc
# How it was run: as §1
# [10] = target: GlcNAc(b1-3)Gal(b1-4)GlcNAc(b1-3)Gal(b1-4)GlcNAc(b1-3)Gal(b1-4)GlcNAc(b1-3)Gal(b1-4)GlcNAc(b1-2)[GlcNAc(b1-3)Gal(b1-4)GlcNAc(b1-3)Gal(b1-4)GlcNAc(b1-3)Gal(b1-4)GlcNAc(b1-3)Gal(b1-4)GlcNAc(b1-6)]Man(a1-6)[GlcNAc(b1-3)Gal(b1-4)GlcNAc(b1-3)Gal(b1-4)GlcNAc(b1-3)Gal(b1-4)GlcNAc(b1-3)Gal(b1-4)GlcNAc(b1-2)Man(a1-3)]Man(b1-4)GlcNAc(b1-4)[Fuc(a1-6)]GlcNAc
# How it was run: as §1
# GlcNAc(b1-3)Man = target: GlcNAc(b1-3)Man
# How it was run: as §1
# [11] = target: GlcNAc(b1-4)GlcNAc(b1-4)GlcNAc
# How it was run: as §1
# [12] = target: Man(a1-3)[Man(a1-6)]Man(a1-6)[Man(a1-2)Man(a1-3)]Man(b1-4)GlcNAc(b1-4)GlcNAc
# How it was run: as §1
# [13] = target: Man(a1-3)[Man(a1-6)]Man(b1-4)GlcNAc(b1-4)[Fuc(a1-6)]GlcNAc
# How it was run: as §1
# [14] = target: Neu5Ac(a2-3)Gal(b1-3)GlcNAc6S
# How it was run: as §1
# [15] = target: Neu5Ac(a2-3)Gal(b1-3)]Neu5Ac(a2-3)Gal(b1-4)]GlcNAc
# How it was run: as §1
# [16] = target: Neu5Ac(a2-3)Gal(b1-4)GlcNAc(b1-6)[Gal(b1-3)]GalNAc
# How it was run: as §1
# Neu5Ac(a2-6)Gal = target: Neu5Ac(a2-6)Gal
# How it was run: as §1
# [17] = target: Neu5Ac(a2-6)Gal(b1-4)GlcNAc(b1-2)Man
# How it was run: as §1
# [18] = target: Neu5Ac(a2-6)Gal(b1-4)GlcNAc(b1-3)Gal(b1-4)GlcNAc(b1-3)[Neu5Ac(a2-6)Gal(b1-4)GlcNAc(b1-3)Gal(b1-4)GlcNAc(b1-6)]GalNAc
# How it was run: as §1
# [19] = target: Neu5Ac(a2-6)Gal(b1-4)GlcNAc(b1-3)Gal(b1-4)[Fuc(a1-3)]GlcNAc(b1-3)Gal(b1-4)[Fuc(a1-3)]GlcNAc
# How it was run: as §1
# [20] = target: Neu5Ac(a2-6)GalNAc(b1-4)GlcNAc6S
# How it was run: as §1
# [21] = target: Neu5Ac(a2-8)Neu5Ac(a2-3)Gal(b1-3)GalNAc(b1-4)[Neu5Ac(a2-3)]Gal(b1-4)Glc
# How it was run: as §1
binder,measurement,setting,value
"Epa1-NP-mutant-D229G (Candida glabrata), Q6VBJ0 (protein) MILNPALFLNKCVCIYTTLILLLLTNGGYATSSNDISLASKDPTTFPLGCSPDITTPKKGLSMELYSYDFRKKGSYPCWDAAYLDPNYPRTGYKSHRLLAKVDGVTGNINFYYHATKGCTPQLGHLPASYNYPKPLTMTNFTMLLYGYFRPKVTGFHTFTISADDLLFVNFGAGNAFDCCRRDSSADHFGNYQAYAIWGSKTAKDELTVHLDAGVYYPIRLFYNNREYGGALSFTFKTESNENTVSDFSEYFFSLDDTEEGCPGLISYDSSCASVKTSKIIGIDYHTETPNENLVPITKTIYHLGIPCTGTTTTPLCGSGFYDPLANKCVTINTSSTSSVTKTTSHTTSKEVSFHSSISSQKTLIPKSIPSPYGPIKSQSIPTEMETSSEISSSEYAFSDVISTPSHSPYTKKHSSLNSSSYTSTVIHSLTSYSISQGIFSTSLSEQNITSKSSTDKFSTATSMSNNITQSSIIISQFSTNNENYTTTSMHTSSDKISTETLNNSISTTTSILFSNSSTILKNNTTIISSDKDTHYHPVNPTIVCSTNKTEIICASITQPSISNSNNHWSSSVLKFNSTTVRSTLPSSAGSNETSINVPFSSSTESNTSTSSTSTSNSKMVRSTLPSSAGSNETSISVPFSSSTESNTSTSSTSTSNSKMVRSTLPSSAGSNETSINVPFSSSTESNTSTSSTSTSNSKTVRSTPFSSAGIIMTSLSQRNNKSASSYASSNSKCYNTADSCRKVHSTPSYLLTSSYTSEGVDYDCSLVSTKLKINDTNCVNNKHTTKSCLKTSVTTTIPTLEIKTARKSSSNTIGLHSYPTSSPNKSISSAPIIGYISSFKTIKTASPSYQTSDLTTITTITSLNNPGSTAVENTHESNDKSRKTSSNDISSKHSVIKETKDAVESSNKSHQTNTLKCSSIIIASSSHNSYESLGGTTLTLTLSKVYSPQNNDTLPFLEISEVNPSRTVLPESSKMMQYLTSTEERNKTARNTIATNIVSISTFHFEGEGNAIRMGYTQLLLMLIGIIVMNIGT",glycan array binding signal (z-score),[1],2.55
same,glycan array binding signal (z-score),[2],-0.579
same,glycan array binding signal (z-score),[3],0.003
same,glycan array binding signal (z-score),Gal3S(b1-3)GalNAc,-0.232
same,glycan array binding signal (z-score),[4],1.6
same,glycan array binding signal (z-score),Gal3S6S(b1-4)GlcNAc,2.68
same,glycan array binding signal (z-score),Gal4S6S(b1-4)GlcNAc,1.06
same,glycan array binding signal (z-score),Gal6S(b1-4)GlcNAc6S,10.9
same,glycan array binding signal (z-score),GalNAc(a1-3)GalNAc,0.722
same,glycan array binding signal (z-score),GalNAc(b1-4)Gal(b1-4)Glc,0.754
same,glycan array binding signal (z-score),[5],1.11
same,glycan array binding signal (z-score),GalNAc(b1-6)GalNAc,0.649
same,glycan array binding signal (z-score),[6],-0.409
same,glycan array binding signal (z-score),[7],0.024
same,glycan array binding signal (z-score),[8],-0.64
same,glycan array binding signal (z-score),[9],0.489
same,glycan array binding signal (z-score),[10],0.337
same,glycan array binding signal (z-score),GlcNAc(b1-3)Man,-0.859
same,glycan array binding signal (z-score),[11],0.36
same,glycan array binding signal (z-score),[12],0.04
same,glycan array binding signal (z-score),[13],-0.736
same,glycan array binding signal (z-score),[14],-0.064
same,glycan array binding signal (z-score),[15],0.197
same,glycan array binding signal (z-score),[16],0.933
same,glycan array binding signal (z-score),Neu5Ac(a2-6)Gal,0.425
same,glycan array binding signal (z-score),[17],0.054
same,glycan array binding signal (z-score),[18],3.67
same,glycan array binding signal (z-score),[19],1.65
same,glycan array binding signal (z-score),[20],0.733
same,glycan array binding signal (z-score),[21],-0.032
